Results as given in ChEMBL document CHEMBL1961873, “Compounds: GSK PKIS; Assays: Nanosyn kinase panel” (2012).

How the values were obtained:
[1] = molecular target: Serine/threonine-protein kinase MARK2 (Homo sapiens) (UniProt Q7KZI7); details: at 1 µM
[2] = molecular target: PAS domain-containing serine/threonine-protein kinase (Homo sapiens) (UniProt Q96RG2); details: at 0.1 µM
[3] = molecular target: PAS domain-containing serine/threonine-protein kinase (Homo sapiens) (UniProt Q96RG2); details: at 1 µM
[4] = molecular target: Phosphorylase b kinase gamma catalytic chain, skeletal muscle/heart isoform (Homo sapiens) (UniProt Q16816); details: at 0.1 µM
[5] = molecular target: Phosphorylase b kinase gamma catalytic chain, skeletal muscle/heart isoform (Homo sapiens) (UniProt Q16816); details: at 1 µM
[6] = molecular target: T1, Phosphorylase b kinase gamma catalytic chain, liver/testis isoform (Homo sapiens) (UniProt P15735); details: at 0.1 µM
T1 sequence (whole entry): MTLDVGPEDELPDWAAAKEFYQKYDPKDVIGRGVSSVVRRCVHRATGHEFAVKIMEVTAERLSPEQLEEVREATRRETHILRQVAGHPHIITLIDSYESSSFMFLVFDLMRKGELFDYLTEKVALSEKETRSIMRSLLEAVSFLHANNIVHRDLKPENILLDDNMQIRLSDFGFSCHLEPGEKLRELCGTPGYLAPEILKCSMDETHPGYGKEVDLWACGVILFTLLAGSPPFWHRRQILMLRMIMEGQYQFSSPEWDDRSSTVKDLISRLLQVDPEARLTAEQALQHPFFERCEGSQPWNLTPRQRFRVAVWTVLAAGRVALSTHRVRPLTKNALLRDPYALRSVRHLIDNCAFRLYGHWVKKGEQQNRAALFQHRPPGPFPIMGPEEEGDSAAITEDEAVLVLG

[7] = molecular target: T1, Phosphorylase b kinase gamma catalytic chain, liver/testis isoform (Homo sapiens); details: at 1 µM
[8] = molecular target: Serine/threonine-protein kinase pim-1 (Homo sapiens) (UniProt P11309); details: at 0.1 µM
[9] = molecular target: Serine/threonine-protein kinase pim-1 (Homo sapiens) (UniProt P11309); details: at 1 µM
[10] = molecular target: Serine/threonine-protein kinase pim-2 (Homo sapiens) (UniProt Q9P1W9); details: at 0.1 µM
[11] = molecular target: Serine/threonine-protein kinase pim-2 (Homo sapiens) (UniProt Q9P1W9); details: at 1 µM
[12] = molecular target: Serine/threonine-protein kinase pim-3 (Homo sapiens) (UniProt Q86V86); details: at 0.1 µM
[13] = molecular target: Serine/threonine-protein kinase pim-3 (Homo sapiens) (UniProt Q86V86); details: at 1 µM
[14] = molecular target: T2, MAP kinase-activated protein kinase 5 (Homo sapiens) (UniProt Q8IW41); details: at 0.1 µM
T2 sequence (whole entry): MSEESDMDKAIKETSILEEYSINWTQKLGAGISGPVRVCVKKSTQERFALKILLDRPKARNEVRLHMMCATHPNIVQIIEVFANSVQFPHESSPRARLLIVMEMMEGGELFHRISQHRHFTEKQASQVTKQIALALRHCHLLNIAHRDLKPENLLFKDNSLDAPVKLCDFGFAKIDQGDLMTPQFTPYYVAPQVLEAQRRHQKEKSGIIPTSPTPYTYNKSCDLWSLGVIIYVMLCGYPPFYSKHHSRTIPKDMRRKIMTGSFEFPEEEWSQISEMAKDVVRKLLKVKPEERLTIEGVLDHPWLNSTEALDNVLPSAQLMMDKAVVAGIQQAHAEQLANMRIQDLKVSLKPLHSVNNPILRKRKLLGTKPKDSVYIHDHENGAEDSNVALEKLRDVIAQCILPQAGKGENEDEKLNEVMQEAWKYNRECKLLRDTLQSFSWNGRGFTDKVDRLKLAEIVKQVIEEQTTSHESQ

[15] = molecular target: T2, MAP kinase-activated protein kinase 5 (Homo sapiens); details: at 1 µM
[16] = molecular target: Serine/threonine-protein kinase SIK1 (Homo sapiens) (UniProt P57059); details: at 0.1 µM
[17] = molecular target: Serine/threonine-protein kinase SIK1 (Homo sapiens) (UniProt P57059); details: at 1 µM
[18] = molecular target: Serine/threonine-protein kinase SIK2 (Homo sapiens) (UniProt Q9H0K1); details: at 0.1 µM
[19] = molecular target: Serine/threonine-protein kinase SIK2 (Homo sapiens) (UniProt Q9H0K1); details: at 1 µM
[20] = molecular target: T3, Serine/threonine-protein kinase TBK1 (Homo sapiens) (UniProt Q9UHD2); details: at 0.1 µM;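 further: values are the mean TBK1 inhibition, taken from the GSK PKIS screening data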
T3 sequence (whole entry): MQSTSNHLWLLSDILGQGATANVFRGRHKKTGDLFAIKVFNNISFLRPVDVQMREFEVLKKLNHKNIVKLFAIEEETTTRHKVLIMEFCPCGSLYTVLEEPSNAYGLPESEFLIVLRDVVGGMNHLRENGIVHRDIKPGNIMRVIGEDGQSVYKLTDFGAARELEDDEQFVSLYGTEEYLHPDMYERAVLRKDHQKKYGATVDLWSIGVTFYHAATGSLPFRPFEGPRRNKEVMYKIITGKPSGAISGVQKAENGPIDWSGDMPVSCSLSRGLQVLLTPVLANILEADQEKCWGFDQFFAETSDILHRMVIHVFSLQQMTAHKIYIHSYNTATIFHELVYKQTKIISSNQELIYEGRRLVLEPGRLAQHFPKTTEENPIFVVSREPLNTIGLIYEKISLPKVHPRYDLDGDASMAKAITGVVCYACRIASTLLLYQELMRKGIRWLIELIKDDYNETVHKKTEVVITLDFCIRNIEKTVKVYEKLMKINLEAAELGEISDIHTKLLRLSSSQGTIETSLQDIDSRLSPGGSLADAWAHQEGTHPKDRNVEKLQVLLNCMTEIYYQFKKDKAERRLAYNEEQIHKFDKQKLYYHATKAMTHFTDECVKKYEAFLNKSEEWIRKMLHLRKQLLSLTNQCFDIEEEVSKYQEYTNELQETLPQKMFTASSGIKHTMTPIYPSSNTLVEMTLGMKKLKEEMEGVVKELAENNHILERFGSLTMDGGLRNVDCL

Sequence of Serine/threonine-protein kinase MARK2 (Homo sapiens) (Q7KZI7 whole entry, the tested form may be a part): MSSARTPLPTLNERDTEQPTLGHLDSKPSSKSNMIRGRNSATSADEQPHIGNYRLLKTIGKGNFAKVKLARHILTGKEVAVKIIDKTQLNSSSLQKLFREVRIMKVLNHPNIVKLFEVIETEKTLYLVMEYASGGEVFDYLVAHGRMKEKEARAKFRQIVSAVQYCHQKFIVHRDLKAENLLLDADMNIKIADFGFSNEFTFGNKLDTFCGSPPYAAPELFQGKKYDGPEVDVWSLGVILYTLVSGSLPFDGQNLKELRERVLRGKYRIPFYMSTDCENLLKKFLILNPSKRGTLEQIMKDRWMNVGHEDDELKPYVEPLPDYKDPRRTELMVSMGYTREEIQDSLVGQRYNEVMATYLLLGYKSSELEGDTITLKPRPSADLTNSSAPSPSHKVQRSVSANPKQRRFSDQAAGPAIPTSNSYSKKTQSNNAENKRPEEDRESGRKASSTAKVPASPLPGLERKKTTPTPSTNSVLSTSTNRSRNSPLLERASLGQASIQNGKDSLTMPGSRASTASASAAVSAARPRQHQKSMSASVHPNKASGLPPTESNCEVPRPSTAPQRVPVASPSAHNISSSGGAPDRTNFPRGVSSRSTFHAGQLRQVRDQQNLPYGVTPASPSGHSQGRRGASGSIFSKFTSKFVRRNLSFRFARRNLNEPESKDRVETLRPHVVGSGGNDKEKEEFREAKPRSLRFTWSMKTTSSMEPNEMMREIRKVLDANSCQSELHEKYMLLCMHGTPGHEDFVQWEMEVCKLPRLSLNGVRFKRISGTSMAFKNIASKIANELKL
Sequence of Serine/threonine-protein kinase pim-1 (Homo sapiens) (P11309 whole entry, looked up): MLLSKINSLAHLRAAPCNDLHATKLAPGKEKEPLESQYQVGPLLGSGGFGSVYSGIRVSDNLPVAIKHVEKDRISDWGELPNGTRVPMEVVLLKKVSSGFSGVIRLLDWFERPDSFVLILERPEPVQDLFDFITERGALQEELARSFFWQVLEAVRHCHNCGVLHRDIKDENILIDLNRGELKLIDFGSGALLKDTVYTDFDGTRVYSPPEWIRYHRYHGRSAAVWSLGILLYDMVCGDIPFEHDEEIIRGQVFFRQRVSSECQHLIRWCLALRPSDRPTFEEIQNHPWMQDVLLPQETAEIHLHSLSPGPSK
Sequence of Serine/threonine-protein kinase SIK2 (Homo sapiens) (Q9H0K1 whole entry, looked up): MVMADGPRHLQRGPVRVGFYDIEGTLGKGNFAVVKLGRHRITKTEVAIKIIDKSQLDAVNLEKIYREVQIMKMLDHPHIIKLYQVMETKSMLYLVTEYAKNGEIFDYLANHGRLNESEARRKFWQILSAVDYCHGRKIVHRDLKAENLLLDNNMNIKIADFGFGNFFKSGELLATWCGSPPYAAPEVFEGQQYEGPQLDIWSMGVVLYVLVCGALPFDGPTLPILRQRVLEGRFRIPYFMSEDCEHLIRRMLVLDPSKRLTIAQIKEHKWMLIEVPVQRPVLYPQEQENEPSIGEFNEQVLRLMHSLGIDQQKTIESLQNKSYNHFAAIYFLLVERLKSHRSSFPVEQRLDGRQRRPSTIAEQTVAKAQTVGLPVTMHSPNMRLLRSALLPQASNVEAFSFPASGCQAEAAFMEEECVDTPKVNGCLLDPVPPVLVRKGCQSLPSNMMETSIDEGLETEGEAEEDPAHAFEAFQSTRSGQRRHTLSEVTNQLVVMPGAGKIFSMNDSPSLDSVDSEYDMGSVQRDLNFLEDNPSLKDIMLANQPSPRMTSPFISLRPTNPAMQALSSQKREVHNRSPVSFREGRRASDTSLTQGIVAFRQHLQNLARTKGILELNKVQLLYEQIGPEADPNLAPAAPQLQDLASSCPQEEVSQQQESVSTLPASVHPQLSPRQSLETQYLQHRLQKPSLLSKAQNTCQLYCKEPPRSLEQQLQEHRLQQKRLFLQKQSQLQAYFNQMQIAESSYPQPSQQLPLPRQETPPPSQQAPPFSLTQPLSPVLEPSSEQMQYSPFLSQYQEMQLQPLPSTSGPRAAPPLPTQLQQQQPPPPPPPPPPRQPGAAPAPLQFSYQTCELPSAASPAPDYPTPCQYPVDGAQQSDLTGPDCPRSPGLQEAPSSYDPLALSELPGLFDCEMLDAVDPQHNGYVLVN
Sequence of Serine/threonine-protein kinase SIK1 (Homo sapiens) (P57059 whole entry): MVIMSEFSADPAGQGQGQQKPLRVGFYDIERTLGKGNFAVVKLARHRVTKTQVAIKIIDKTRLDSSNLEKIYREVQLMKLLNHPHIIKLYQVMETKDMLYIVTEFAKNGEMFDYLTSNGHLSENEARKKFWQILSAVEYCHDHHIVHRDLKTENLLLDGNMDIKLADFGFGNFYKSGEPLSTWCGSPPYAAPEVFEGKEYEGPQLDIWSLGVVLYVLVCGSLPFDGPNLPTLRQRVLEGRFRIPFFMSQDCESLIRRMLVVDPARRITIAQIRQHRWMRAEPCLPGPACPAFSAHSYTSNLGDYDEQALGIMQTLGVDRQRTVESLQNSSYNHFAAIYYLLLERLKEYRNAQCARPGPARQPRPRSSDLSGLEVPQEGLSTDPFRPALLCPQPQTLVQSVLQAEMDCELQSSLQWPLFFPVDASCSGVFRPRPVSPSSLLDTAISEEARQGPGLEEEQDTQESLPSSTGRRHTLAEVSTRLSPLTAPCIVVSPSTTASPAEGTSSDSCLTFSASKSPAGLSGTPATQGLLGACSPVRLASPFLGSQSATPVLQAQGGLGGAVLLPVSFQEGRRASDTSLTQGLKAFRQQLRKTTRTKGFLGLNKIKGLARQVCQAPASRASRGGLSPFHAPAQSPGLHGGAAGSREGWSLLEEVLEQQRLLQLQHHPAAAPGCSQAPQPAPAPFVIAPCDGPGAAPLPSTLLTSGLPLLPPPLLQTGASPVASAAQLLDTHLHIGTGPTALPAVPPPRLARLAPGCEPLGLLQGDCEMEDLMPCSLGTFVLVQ
Sequence of Phosphorylase b kinase gamma catalytic chain, skeletal muscle/heart isoform (Homo sapiens) (Q16816 whole entry, looked up, canonical isoform): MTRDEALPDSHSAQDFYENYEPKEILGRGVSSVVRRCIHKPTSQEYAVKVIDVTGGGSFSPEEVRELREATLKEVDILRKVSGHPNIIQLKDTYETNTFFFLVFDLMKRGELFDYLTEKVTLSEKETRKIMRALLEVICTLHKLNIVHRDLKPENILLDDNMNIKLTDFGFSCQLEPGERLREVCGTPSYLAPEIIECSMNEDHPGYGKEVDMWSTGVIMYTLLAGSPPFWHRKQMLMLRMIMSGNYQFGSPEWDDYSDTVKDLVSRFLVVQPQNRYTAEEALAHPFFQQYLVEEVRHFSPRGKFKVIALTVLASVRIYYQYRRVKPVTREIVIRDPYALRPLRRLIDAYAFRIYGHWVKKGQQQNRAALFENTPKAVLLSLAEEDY
Sequence of Serine/threonine-protein kinase pim-2 (Homo sapiens) (Q9P1W9 whole entry, looked up): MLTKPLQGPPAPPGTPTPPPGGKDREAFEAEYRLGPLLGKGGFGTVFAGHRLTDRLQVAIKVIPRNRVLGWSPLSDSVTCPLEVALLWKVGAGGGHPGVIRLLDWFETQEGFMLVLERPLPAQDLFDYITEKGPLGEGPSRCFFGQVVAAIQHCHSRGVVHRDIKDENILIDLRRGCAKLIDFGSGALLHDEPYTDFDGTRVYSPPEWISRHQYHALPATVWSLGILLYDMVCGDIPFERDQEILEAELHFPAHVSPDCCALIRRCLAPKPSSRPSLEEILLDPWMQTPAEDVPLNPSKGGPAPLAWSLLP

Structure (SMILES)	inhibition [1] [%]	inhibition [2] [%]	inhibition [3] [%]	inhibition [4] [%]	inhibition [5] [%]	inhibition [6] [%]	inhibition [7] [%]	inhibition [8] [%]	inhibition [9] [%]	inhibition [10] [%]	inhibition [11] [%]	inhibition [12] [%]	inhibition [13] [%]	inhibition [14] [%]	inhibition [15] [%]	inhibition [16] [%]	inhibition [17] [%]	inhibition [18] [%]	inhibition [19] [%]	inhibition [20] [%]
Fc1ccc(-c2nn3ncccc3c2-c2ccnc(Nc3ccc4c(c3)OCCO4)n2)cc1	-1.26	-0.29	-3.15	4.49	6.66	4.66	0.54	0.37	1.21	0.26	-0.97	-2.21	-3.73	0.63	0.49	10.5	38.4	18.8	44.6	5.89
COc1cc(Nc2nccc(Nc3ccc4c(C)n[nH]c4c3)n2)cc(OC)c1OC	8.17	1.32	0.33	-0.65	5.26	2.27	0.52	1.13	1.26	1.46	1.57	2.01	-0.7	-0.04	-1.77	8.95	51.2	4.45	28	4.57
Fc1cccc(COc2ccc(Nc3ncnc4sc(-c5ccco5)cc34)cc2Cl)c1	2.25	-0.19	0.63	5.6	5.83	4.96	5.36	-0.57	0.55	0.56	0.73	-1.54	-0.36	0.95	1.47	2.24	9.68	3.95	5.81	0.55
COc1cc2c(cc1Nc1nc(Nc3ccsc3C(N)=O)c3cc[nH]c3n1)N(C(=O)CN(C)C)CCC2(C)C	9	-1.55	-1.18	18.5	62	5.83	6.91	68.4	93.3	2.12	11.9	18.4	68.1	1.65	3.7	2.02	7.92	7.71	7.78	11.3
Cc1cccc2c1NC(=O)/C2=N\Nc1ccc(S(N)(=O)=O)cc1	1.34	0.5	-1.79	-1.4	2.98	3.6	2.88	1.4	-0.19	0.28	0.28	-0.05	-2.33	0.84	-0.06	6.76	2.58	7.86	2.38	2.84
COc1ccc(-c2oc3ncnc(N)c3c2-c2ccc(NC(=O)Nc3cc(C(F)(F)F)ccc3F)cc2)cc1	0.81	1.45	4.43	4.93	16.9	6.42	9.75	-0.3	0.75	0.28	1.06	0.37	5	2.58	4.28	6.56	14.4	11.9	10.7	1.47
N#Cc1c(NC(=O)c2ccc(F)cc2)sc2c1CCCC2	0	-0.36	0.96	1.21	2.76	1	1.36	-1.04	-0.95	-0.39	-0.05	0.71	1.6	0.52	-0.3	1.57	3.96	-1.57	8.23	0.78
c1ccc(-c2nc3n(c2-c2ccc4c(c2)OCO4)CCC3)nc1	1.22	-5.85	-0.24	3.66	2.79	1.19	0.01	0.37	0.72	-0.34	0.83	0.35	1.07	0.81	0.42	2.02	4.54	0.11	3.1	1
COc1cccc(-n2ncc3c(N/N=C/c4ccc(F)cc4)ncnc32)c1	1.76	0.08	0.35	2.66	5.43	5.34	6.87	1.15	1.15	-0.5	0.1	0.77	0.03	1.85	2.88	9.59	14	6.43	13.7	2.42
Clc1ccc(-c2nn3ncccc3c2-c2ccnc(Nc3ccccc3)n2)cc1	0.63	-0.14	0.05	1.22	3.66	0.85	0.51	0.13	0.33	0.34	0.51	3.12	0.33	0.57	-0.73	3.67	13.6	-1.6	13.9	1.29
c1ccc(COc2ccc(Nc3ncnc4ccc(-c5ccco5)cc34)cc2)cc1	1.38	0.95	1.6	4.05	5.22	1.07	2.25	-1.26	0.42	0.63	1.2	-0.14	0.8	0.38	0.36	1.4	7.46	-3.82	1.35	-0.27
COc1ccc(-c2nn3ncccc3c2-c2ccnc(Nc3ccc4c(c3)OCCO4)n2)cc1	-0.07	1.07	0.37	2.6	6.21	0.91	0.83	0.46	-0.36	0.54	1.11	0.26	2.15	0.05	-0.76	1.35	12.5	-0.55	6.1	-0.73
COc1ccc(-c2cc3c(N)ncnc3o2)cc1	3.33	1.26	0.48	0.47	2.53	-1.54	-2.23	-1.06	2.3	0.27	2.23	1.44	6.86	-0.43	-0.51	-3.64	12	5.43	7.33	0.41
Cc1ccc2c(-c3ccnc(Nc4ccccc4)n3)c(-c3ccc(F)cc3)nn2n1	1.15	0.46	-1.64	1.5	4.45	4.39	1.91	-0.18	-0.05	-0.3	0.72	-1.46	-3.61	0.87	-0.35	1.9	24.1	13.3	33.2	1.85
